The list is not random: actives were taken first. Their share in the collection is about 2.8%.
Env fusion inh – blocks HIV Env-driven cell-cell fusion | inhibition, % at 12.3 µM | AID 651610 | HeLa-JRFL Env/CEM21 cell fusion, luciferase | 1.1% of 360,000 active;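 active = mean replicate inhibition score of at least 50 and every replicate individually at or above 50; inconclusive = only one of the two criteria met; inactive = mean below 50 and not all replicates reaching 50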;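 also: 0% = plate neutral controls and 100% = maraviroc near 300 nM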
N-glyco inh – N-linked glycosylation inhibition; D54 ERlucT glycosylation luciferase reporter, 24 h; percent of 100 nM tunicamycin response; reporter increase, % at 12.5 µM; 0.23% of 360,000 active; AID 588692;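 active = mean luciferase reporter signal, scaled so untreated is 0 and the glycosylation-blocking control 100, at or above a set limit in every replicate; inconclusive = mean reaches the limit but not every replicate does; inactive = mean below the limit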;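 also: luciferase carries N-glycosylation sites so blocking glycosylation raises the light; 0% = median of neutral control wells and 100% = median of 100 nM tunicamycin wells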
PAX8 reporter – lowers PAX8-driven luciferase in RMG-I cells; inhibition, % at 12.6 µM; 1.2% of 360,000 active; RMG-I TPO-luciferase reporter, SteadyGlo, 24 h;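 active = mean replicate inhibition at least 60% with every replicate also reaching 60%; inconclusive = only one of the two criteria is met; inactive = mean below 60% and not all replicates reaching 60%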;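 also: luciferase light reporting Pax8 driven TPO promoter activity; plate controls were median of neutral control wells for no effect and mitoxantrone controls for full effect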
Shn3 inh set2 – inhibitors of Schnurri-3 3'UTR reporter in osteoblasts. Clone20 osteoblast Shn3 3'UTR firefly luciferase, 24 h. inhibition, % at 12.5 µM. 0.52% of 360,000 active;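 active = mean inhibition of at least 75% with every replicate also reaching 75%; inconclusive = mean inhibition at least 75% but some replicate below; inactive = mean inhibition below 75%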;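 also: 0% = median of neutral control wells and 100% = pilot-screen positive control compound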
NSD2 inh – NSD2 (human) methyltransferase inhibition. O96028. NSD2 peptide methylation, AlphaScreen, 120 min. inhibition, % at 12.5 µM. 0.54% of 310,000 active. AID 743445; in the data active = inhibition above about 50%
LMP1 NFkB inh – reduces LMP1-driven NF-kappaB luciferase signal. LMP1-induced NF-kappaB luciferase reporter cells, luminescence. inhibition, % at 12.5 µM. 0.69% of 350,000 active; in the data active = inhibition above about 41%; inconclusive = no clear call, values can overlap the other calls;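 also: 0% = neutral control wells and 100% = reference inhibitor control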
* = called active by the depositor; i = inactive; ? = inconclusive; . = not tested or not shown; [ ] = dose if it differs, or a comment.

SMILES	Env fusion inh	N-glyco inh	PAX8 reporter	Shn3 inh set2	NSD2 inh	LMP1 NFkB inh
C=C1C(=O)O[C@@H]2[C@H]3O[C@]3(C)CC/C=C(\C)CC[C@@H]12	23	-9	101*	-21	.	35
C[C@@H]1CCCCO[C@H](CN(C)C(=O)Cc2ccccc2)[C@@H](C)CN([C@H](C)CO)C(=O)c2cc(NC(=O)Nc3ccc(F)cc3)ccc2O1	-26[16.7 µM]	.	-10	.	.	.
Cc1ccc(Cl)c(NC(=O)COC(=O)c2ccccc2C(=O)c2ccc(Cl)c([N+](=O)[O-])c2)c1Cl	-43	3	16	56	-1	73*
COc1cc(OC)c(C(=O)OCC(=O)Nc2c(C)n(C)n(-c3ccccc3)c2=O)cc1OC	-2	0	19	-8	0	-5
Cc1ccc(-c2ccc([C@H]3[C@@H](CO)N4CCCCN(C(=O)c5ccc(F)cc5)C[C@H]34)cc2)cc1	.	.	73*	.	.	.
C=CCN1C(=O)[C@]2(O[C@H](CCO)[C@@H]([Si](C)(C)c3ccc(OC)cc3)[C@@H]2C)c2ccccc21	40[16.7 µM]	.	94*	.	.	.
Cc1ccc2c(c1)nnn2C1CCN(S(=O)(=O)c2ccc(C(=O)N3C(C)CCCC3C)cc2)CC1 (stereo not drawn)	67*	-4	.	84	.	19
COc1cc(C(=O)NCc2ccc(C)cc2)ccc1OCc1c(C)noc1C	.	2	.	10	0	6
O=Cc1s/c(=N\S(=O)(=O)c2ccccc2)n(CCCCl)c1Cl	-103	-12	76*	93*	9	3
Cn1cc(-c2ccccc2C(N)=O)c(=O)c2cc(Cl)ccc21	6	0	35	-3	20	-3
O=C(NCc1cccnc1)/C(=C\c1ccc(-c2ccc(Cl)c(Cl)c2)o1)S(=O)(=O)c1ccccc1	i	-22	91*	98*	0	87*
O=C(CCCc1ccccc1)c1ccc2c(c1)OCCO2	.	-23	.	52	-4	61*
C[C@H](CO)N1C[C@H](C)[C@@H](CN(C)Cc2ccncc2)Oc2ncc(-c3ccc(C#N)cc3)cc2C1=O	-25[16.7 µM]	.	.	.	.	.
O=C1c2ccccc2C(=O)C12OC2c1cccc2ccccc12 (stereo not drawn)	-33	-2	-2	-12	101*	5
CCN(CC)c1ccc(/C=C/c2ccc3ccc(OC)cc3[n+]2CC)cc1	40	6	83*	87*	76*	35
C=CCNC(=O)[C@H]1[C@@H]2C(=O)O[C@@H](c3ccccc3)[C@@H](c3ccccc3)N2[C@@H](c2ccc(O)cc2)[C@]12C(=O)N(C(=O)OCCOC)c1ccc(C#CCC(C(=O)OC)C(=O)OC)cc12	16[16.7 µM]	.	-1	.	.	.
Cc1cc(C(=O)Nc2cc(C(F)(F)F)ccc2N2CCOCC2)no1	11	-4	-4	15	-12	-1
C[C@@H]1CN([C@H](C)CO)C(=O)Cc2cc(NC(=O)CCCCCC(=O)Nc3ccccc3N)ccc2O[C@@H]1CN(C)Cc1ccc(Oc2ccccc2)cc1	56*[16.7 µM]	.	?	.	.	.
O=C(Nc1ccc2oc(-c3cccnc3)nc2c1)c1cccnc1	9	0	-30	13	-11	3
COc1cccc(CNC(=O)[C@H]2[C@H](CO)[C@H]3Cn4c(ccc(-c5cccnc5)c4=O)[C@H]3N2C)c1	.	.	5	.	.	.
N#C/C(=C/c1ccc(Sc2nc3ccccc3[nH]2)o1)c1cccc(F)c1	87*	1	.	30	27	11
O=C(NC1CCCCC1)C(c1ccccc1)n1c(=O)c(-c2ccco2)nc2ccccc21 (stereo not drawn)	63*	.	10	.	.	.
COc1ccc(N2CCN(C(=O)CC(C)S(=O)(=O)c3ccc4c(c3)NC(=O)CO4)CC2)cc1 (stereo not drawn)	10	-2	19	29	0	4
C[C@H](CO)N1C[C@H](C)[C@@H](CN(C)C(=O)NC2CCCCC2)Oc2ccc(NC(=O)Nc3ccc(C(F)(F)F)cc3)cc2CC1=O	-18[16.7 µM]	.	59	.	.	.
CCN(CC)C(=O)CSC(Nc1ccc(F)cc1)=C(C#N)C#N	-7	2	6	.	13	8
SMILES	Env fusion inh	N-glyco inh	PAX8 reporter	Shn3 inh set2	NSD2 inh	LMP1 NFkB inh
CNC[C@@H](CC1CCCCC1)NC[C@H](CC(C)C)NCCc1cccc(C(F)(F)F)c1	93*	-22	113*	6	.	-8
C[C@@H]1CCCCO[C@H](CN(C)Cc2ccc(C(F)(F)F)cc2)[C@@H](C)CN([C@@H](C)CO)C(=O)c2cc(NS(=O)(=O)c3ccccc3)ccc2O1	-31[16.7 µM]	.	88*	.	.	.
C[C@H](CO)N1C[C@H](C)[C@H](CN(C)CC2CC2)Oc2ccc(NC(=O)Nc3ccc4c(c3)OCO4)cc2CC1=O	65*[16.7 µM]	.	-2	.	.	.
COc1ccc(NC(=O)N2CC(=O)N3[C@@H](CO)[C@@H](c4ccc(/C=C/c5ccccc5)cc4)[C@@H]3C2)cc1	.	.	89*	.	.	.
COc1ccc(S(=O)(=O)Nc2ccc3c(c2)C(=O)N([C@H](C)CO)C[C@@H](C)[C@@H](CN(C)S(=O)(=O)c2ccc(Cl)cc2)OCCCC[C@@H](C)O3)cc1	2[16.7 µM]	.	31	.	.	.
O=C(C[C@H]1C[C@@H]2c3cc(NC(=O)C4CCOCC4)ccc3O[C@@H]2[C@H](CO)O1)NCc1ccccc1	83*[16.7 µM]	.	-1	.	.	.
CCOC(=O)C1(Cc2ccc(OC)cc2)CCN(S(C)(=O)=O)CC1	-10	2	-1	1	-4	1
Cc1ccc(S(=O)(=O)N[C@@H]2C=C[C@@H](CC(=O)O)O[C@H]2CO)cc1	43[16.7 µM]	.	3	.	.	.
CCOC(=O)N1CCN(S(=O)(=O)Cc2ccccc2)CC1	.	-1	.	-11	-1	-3
COc1ccc(S(=O)(=O)Nc2ccc3c(c2)CC(=O)N([C@@H](C)CO)C[C@H](C)[C@H](CN(C)S(=O)(=O)c2ccc(Cl)cc2)O3)cc1	9[16.7 µM]	.	-8	.	.	.
COc1cccc(NC(=O)N2[C@@H]3CNC[C@H]2C3c2ccc(-c3cccc(C(=O)N(C)C)c3)cc2)c1 (stereo partly drawn)	.	.	-1	.	.	.
COc1ccc(/C=N/NC(=O)c2ccc(CSc3nc(C)cc(C)n3)cc2)cc1O	21	-5	14	-27	-1	1
COc1ccc(/C=C/C(=O)OCCNC(=O)c2ccncc2)cc1OC	-6	4	-8	16	-1	2

Source: PubChem BioAssay
